Drawing on PubChem BioAssay AID1345083 (National Center for Advancing Translational Sciences (NCATS), 2018), this text covers Potency for 99 compounds.

About 6,200 (6.6%) of roughly 94,000 compounds were called active. About 31% were inconclusive and are not listed. The call rests on the fitted dose curve; in most records, active means well fitted inhibition curve with a large enough effect; inconclusive means small, poorly fitted or top-dose-only effect; inactive means flat fitted curve, though single readings scatter. What follows is part of a selection rich in actives, with near analogues and random picks from the rest. Entries that show only a call come without a potency.
Potency means the concentration at half of the fitted maximal effect.

The test in a line: Cytotoxic Profiling in HEK 293 Cell Line of Diverse Libraries Using Quantitative High-Throughput Screening. Further: nearly all actives have a fitted effect of over 60% in size. To be noted: HEK 293 viability, ATP luminescence (CellTiter-Glo), 48-72 h; series mostly up to 115 µM. From the text: Cell-based phenotypic screening is a commonly used approach to discover biological pathways, novel drug targets, chemical probes and high-quality hit-to-lead molecules. Many hits identified from high-throughput screening campaign are ruled out through a series of follow-up potency, selectivity/specificity, and cytotoxicity assays. Prioritization of molecules with little or no cytotoxicity for a more in-depth downstream evaluation influence the future direction of projects, so cytotoxicity profiling of the screening libraries at early stage is essential for increasing the likelihood of candidate success. In this study, we analyzed results from a cell-based cytotoxicity screening campaign, comprising nearly 10,000 compounds in NCATS annotated libraries, and over 100,000 compounds in a diversity library, evaluated in four normal cell lines (HEK 293, NIH 3T3, CRL-7250 and HaCat) and a cancer cell line (KB 3-1, a HeLa subline) with overall screening outcomes, hit rates, pan-activity and selectivity. For the annotated library, we also examined the primary targets and mechanistic pathways regularly associated with cell death. To our knowledge, this is the first study to use high-throughput screening to profile large libraries for cytotoxicity assessment in both normal and cancer cell lines. In summary, the results generated here constitutes a valuable resource for the scientific community and provides insight on identifying cytotoxic compounds with particular mechanisms of action, and prioritizing compounds with suitable cytotoxicity profile for further evaluation.
HEK 293 cells were seeded into white 1536-well plates using a Multidrop Combi peristaltic dispenser (ThermoFisher, Waltham, MA) at a density of 250 cells/well in 5 uL of medium respectively. A pintool (Kalypsys) was used to transfer 23 nL of compound solution to the 1536-well assay plates. After 48 or 72 hr incubation at 37 degree Celsius, 5% CO2 and 95% humidity, 2.5 uL of CellTiter-Glo (Promega) was dispensed into each well using a dispenser (Aspect Automation, St. Paul, MN) with solenoid valves (Lee Valves, Westbrook CT). Plates were left at room temperature for 10 min before imaging the ATP-coupled luminescence using a ViewLux microplate imager (PerkinElmer, Waltham, MA).
Background: Cellular ATP, detected with luciferase, serves as a proxy for viable cell number.
Consider `CN(C)C[C@@H]1CN(S(C)(=O)=O)C[C@H]1NC(=O)c1ccc(C#N)cc1`, for which the Potency result is “inactive”.

Regarding `COc1ccc(-n2nc(C)c([C@@H]3C=C[C@@H](NC(=O)Nc4ccccc4)C3)c2C)cc1`, the Potency is 50.1 µM (active). Turning to `COc1ccccc1N1CCN([C@@H]2[C@H](O)[C@H](CO)O[C@@H]2CNC(=O)c2ccc(F)c(Cl)c2)CC1`, the Potency result is “inactive”. As for `CCCC(NC(C)=O)C(=O)Nc1cccc(NC(=O)Cc2ccccc2)c1` (centres undefined), the Potency result is “inactive”. For `CCOc1ccc(CN2CCN(CC(N)=O)CC2CCO)cc1` (centres undefined) the value was “inactive”; for `CCOCCOC1CCN(C(=O)NCc2ccc(C)cc2)CC1`, “inactive”; for `CC1(c2ccccc2)N(Cc2ncccn2)C(=O)OC12CCN(CCCc1ccccc1)CC2` (centres undefined), “inactive”. For `CN1CCN([C@@H]2[C@H](O)[C@H](CO)O[C@@H]2CNS(=O)(=O)c2ccccc2)CC1` the value was “inactive”; for `Cc1noc2c(NC3CCCCC3)cc(-c3ccsc3)nc12`, 89.1 µM (active); for `COc1ccccc1C(=O)N1CCCN(c2ccc3nnc(C)n3n2)CC1`, “inactive”. Take `COCc1nc2nccc(-c3ccccc3)n2n1`: the Potency entry is “inactive”. For `CC(C)C[C@@H]1N[C@H](C(=O)NCc2ccc(F)cc2)Cc2cn(C)c3cccc1c23` the value was 70.8 µM (active); for `Cc1nc(CC(=O)N[C@@H]2COCC[C@H]2Oc2ccc(C#N)cc2)c(C)s1`, “inactive”; for `CCN1CC2(CCN(C(=O)[C@H]3Cc4ccccc4CN3)CC2)CC1=O`, “inactive”.

Regarding `C=CCN1C[C@@H]2CN(C(=O)CCc3cccc(OC)c3)C[C@]2(C(=O)O)C1`, the Potency result is “inactive”. With `Cc1noc(C)c1[S+](=O)([O-])N1CCC(C(=O)N2CCC(c3nc4ccncc4[nH]3)C2)CC1` (centres undefined), the Potency entry is “inactive”. As to `NCC(=O)N1Cc2ccccc2CC2(CCCCN2CC2CCOCC2)C1` (centres undefined), the Potency entry is “inactive”. For `COCCNC(=O)c1ccc2nnc(-c3cccc(C(F)(F)F)c3)n2c1` the value was “inactive”; for `CNC(=O)c1noc([C@@H]2CC(F)(F)CN2Cc2ccc(C)cn2)n1`, “inactive”; for `O=C(NCCN[S+](=O)([O-])c1cccs1)c1ccc(-c2cccc(C(F)(F)F)c2)cc1`, 44.7 µM (active). With `COc1ccc(NC(=O)N[C@@H]2C=C[C@@H](c3c(C)nn(-c4ccc(C(C)(C)C)cc4)c3C)C2)cc1` the figure was 31.6 µM (active); with `CC(=O)Nc1ccc(-c2c(-c3ccc4c(c3)OCO4)nn(-c3cc(C)ccc3C)c2OC(C)=O)cc1`, 39.8 µM (active). `CC(C)c1nnc(C2CN(C(=O)c3ccc4ccccc4n3)CC23CCOCC3)o1` (centres undefined): the Potency result was “inactive”. For `Cc1ccc(C)c(NC(=O)Cn2nc3n(c2=O)CCCCC3)c1` the value was “inactive”.

Take `Cc1noc(-c2ccc(OC3CN(C(=O)C4CCOC4)C3)cc2)n1` (centres undefined): the Potency result was “inactive”.

For `COC(=O)[C@@H]1C[C@@H](NC(=O)c2ccc(-c3nnn(C)n3)cc2)CN1C`, the Potency result is “inactive”.

Turning to `CCC(CC)C(=O)N1CCC(N2CCCC(C(=O)NCc3ccccc3)C2)CC1` (centres undefined), the Potency entry was “inactive”. With `CC(c1cccs1)N(C)[S+](=O)([O-])c1cccc(C(F)(F)F)c1` (centres undefined) the entry was “inactive”; with `COC(=O)[C@H]1CCCN1C(=O)[C@@H]1C[C@@H](NS(=O)(=O)c2cccs2)CCN1C(=O)COCC(=O)O`, “inactive”. With `CCc1cccc(NC(=O)Cn2c(=O)c(-c3noc(CC)n3)c3n(c2=O)CCCC3)c1` the entry was “inactive”. With `O=C(NCc1ccccc1F)C1(c2ccc(Cl)cc2)CCOCC1` the entry was “inactive”.

Consider `COCC(=O)NC[C@@H]1C=C(C)[C@H](CC(=O)Nc2ccccn2)C[C@H]1C(C)C`, for which the Potency result is “inactive”.

For `Cc1nsc(NC(=O)N2CCC(C(=O)N3CCCC3)CC2)n1`, the Potency entry was “inactive”. Regarding `CC(C)Oc1ccc(CN2CCCC(COc3ccccc3C(=O)N3CCCC3)C2)cc1` (centres undefined), the Potency is 39.8 µM (active). For `CCN(CC)CC(=O)N1CCC(Oc2ccccc2C)(C(=O)O)CC1` the value was “inactive”; for `CSCC(=O)N1CCc2[nH]nc(-c3ccc4c(c3)OCO4)c2C1`, “inactive”. `O=C(NCCCc1ccccc1)C1CCc2nnc(-c3cccc(C(F)(F)F)c3)n21` (centres undefined): the Potency result was “inactive”. As for `C=CCNC(=O)N1CC[C@@H](CC(=O)O)[C@@H](CC2=NCCc3ccc(C)cc32)C1`, the Potency entry is “inactive”. For `COc1ccccc1Nc1ccnc(N2CCN(C(=O)c3ccc(C(F)(F)F)cc3)CC2)n1` the value was 39.8 µM (active); for `COCc1nc(C2CCN(C(=O)c3ccn[nH]3)C2)no1` (centres undefined), “inactive”. With `Cn1ccc(C(=O)N2C[C@H]3CN(C4CCOCC4)C[C@@]3(C(=O)O)C2)n1` the entry was “inactive”. As to `COCC(=O)N[C@@H]1CN(Cc2ccccc2OC(C)C)C[C@H]1CO`, the Potency entry was “inactive”. For `O=C(c1ccncc1)N1CCN(c2ccc(Cl)nn2)C(=O)C1` the value was “inactive”; for `COc1ccc(C(=O)N2CCC(n3cc(-c4nc(C)no4)nn3)CC2)c(OC)c1`, “inactive”. With `CN(CCc1ccccn1)[C@@H]1[C@H](O)[C@H](CO)O[C@@H]1CNC1CCOCC1` the entry was “inactive”. For `O=C1Cc2c(-c3ccc(CO)cc3)n[nH]c2CN1CC1CCOCC1` the value was “inactive”.

As to `O=C(C1CCC1)N1CCC(Cc2nc(-c3cccnc3)n[nH]2)C1` (centres undefined), the Potency result is “inactive”.

Turning to `COc1ccc(CN2CCC3(CC2)COc2ccccc2CN3)cc1`, the Potency entry was “inactive”. Regarding `Cc1cccc(CNC(=O)C2Cn3cccc3C(=O)N2CC(C)C)c1` (centres undefined), the Potency entry is “inactive”. For `CC(C)CC(=O)NCC1Cn2cccc2CN1Cc1ccccc1` (centres undefined) the value was “inactive”. Consider `COCc1cc(=O)n(CC(=O)Nc2ccc(C)cc2)c(N2CCOCC2)n1`, for which the Potency result was “inactive”. Turning to `O=C1NCCCCCCN(C(=O)Cc2cccnc2)[C@@H]2C[C@@H](c3nc(-c4cnccn4)no3)C[C@H]12`, the Potency entry is “inactive”.

On to `CCCNC(=O)N1CCOC[C@H](Oc2cccnc2)C1`, for which the Potency result was “inactive”. On to `Cc1ccc(Cl)cc1NC(=O)N1C[C@@H](F)C[C@H]1C(=O)N1CCCCC1`, for which the Potency result is “inactive”. `COc1ccc(NC(=O)[C@@H]2C[C@@H](O)CN2C2CCN(C(=O)c3cccc(OC)c3)CC2)cc1`: the Potency entry was “inactive”. For `O=C(NCC1CCCO1)c1csc(N2CCN(c3ccccc3F)CC2)n1` (centres undefined) the value was 89.1 µM (active); for `O=C(CCC1CCCC1)N1CCN2CCS(=O)(=O)N(C3CC3)C(=O)C2C1` (centres undefined), “inactive”. For `COc1ccc(OCc2nc(C)c(CCO)c(=O)n2CC(=O)NCc2ccc(F)cc2)cc1` the value was “inactive”; for `COc1cc2c(cc1OC)C(CNC(=O)c1ccc(Cl)cc1)N(C(=O)Nc1ccccc1)CC2` (centres undefined), “inactive”; for `Cn1cc(CN2CCN(Cc3ccccc3)CC2)ccc1=O`, “inactive”. Consider `C[C@H]1[C@@H]2[C@H]3OC(=O)[C@@H](C)[C@@H]3CC[C@@]2(C)CC[C@@H]1NC(=O)Cc1ccccc1`, for which the Potency was 100 µM (active).

Regarding `O=C(NCC1CC1)c1cn(C2CN(C(=O)NCCc3ccccc3)C2)nn1`, the Potency result is “inactive”. For `COc1ccc(CC(=O)NC2CCN(Cc3ccc(-c4ccccc4OC)cc3)C2)cc1` (centres undefined) the value was 39.8 µM (active). With `Cc1ncsc1C(=O)N1CCC2(CC1)OC(=O)N(Cc1ncccn1)C2(C)c1ccccc1` (centres undefined) the entry was “inactive”. `COCCNC(=O)[C@@H]1C[C@H](Oc2ccccc2)CN1C(=O)c1ccccn1`: the Potency entry is “inactive”. With `Cc1cn2nc(C(=O)NCc3cccs3)cc2c(N2CCCC2)n1` the entry was “inactive”; with `CCS(=O)(=O)N1CC(F)(F)C[C@H]1c1nc(C2CC2)no1`, “inactive”; with `COc1ccc(OCC2CN(Cc3cccc(F)c3)[S+](=O)([O-])c3cccnc3O2)cc1` (centres undefined), 28.2 µM (active). With `COc1ccc(-c2ccc3ncn(Cc4ccccc4)c(=O)c3n2)cc1OC`, the Potency entry was “inactive”. For `CN(Cc1ccccc1)Cc1cc(CC2(NCc3ccc(CO)o3)COC2)no1` the value was “inactive”; for `COc1ccc(N2CC(COc3ccccc3)Oc3ncccc3[S+]2(=O)[O-])cc1` (centres undefined), “inactive”. Consider `CCc1cc(=O)n(CC(=O)Nc2cccc(C(C)=O)c2)c(-c2ccccc2)n1`, for which the Potency was 25.1 µM (active).

As for `Cc1cccc(-c2cccc(CN3CCC(NC(=O)Nc4ccccc4)CC3)c2)c1`, the Potency is 22.4 µM (active).

On to `COc1ccc(S(=O)(=O)N2CCc3c(C(=O)NCc4ccncc4)cccc32)cc1`, for which the Potency was 35.5 µM (active). Take `COc1ccc(CCNC(=O)c2nnn3cc(-c4ccccc4)[nH]c(=O)c23)cc1OC`: the Potency result is “inactive”.

`CCNC(=O)c1noc(-c2ccc[nH]c2=O)n1`: the Potency entry was “inactive”. For `CCN1c2cc(C(=O)NCc3ccccc3C(F)(F)F)ccc2C(=O)N2CCCCCC21` (centres undefined) the value was 39.8 µM (active). For `CCN(Cc1cnn(CC)c1)C(=O)C1CCCCC(=O)N1Cc1cccc(OC)c1` (centres undefined) the value was “inactive”; for `Cc1ccc(C(=O)NC2CCN(c3cc(-c4cccs4)[nH]n3)C2)cc1` (centres undefined), “inactive”. With `CC(C)C(=O)N1CC(n2cc(COc3ccc(F)cc3)nn2)C1` the entry was “inactive”; with `COC(=O)COc1cccn2c(=O)c(-c3cc(C)n(-c4ccc(C)cc4C)n3)c(C)nc12`, “inactive”.

With `CC(C)n1c(C2CCN(C(=O)Cc3cccc(F)c3)CC2)nn(C)c1=O`, the Potency entry is “inactive”. Regarding `O=C(NC1CCCN(c2cc(-c3ccc(Cl)cc3)[nH]n2)C1)c1ccncc1` (centres undefined), the Potency was 39.8 µM (active).

`O=C(c1cccnc1)N1CCC(c2nnc(Cn3cccn3)n2C2CC2)CC1`: the Potency entry is “inactive”. For `Cc1nc(CCNS(=O)(=O)c2cccnc2)no1` the value was “inactive”; for `O=C(NCC1CC1)C1CCCN(C2CCN(Cc3ccncc3)CC2)C1` (centres undefined), “inactive”.

`COCCNC(=O)CC[C@]12CC[C@](C)(O)C[C@H]1C(C)(C)C[C@@H]2NC(=O)c1ccco1`: the Potency result is “inactive”. With `CNc1nc(N2CC[C@H](N3CCN(C)CC3)[C@H](CCC(=O)O)C2)ncc1F`, the Potency result is “inactive”. With `CC1(c2ccccc2)N(Cc2ccccc2F)C(=O)OC12CCN(Cc1c[nH]c3ccccc13)CC2` (centres undefined) the figure was 20 µM (active). For `N#Cc1cccc(C(=O)Nc2ccc([C@H]3OCC(=O)N(Cc4ccccc4)[C@@H]3CO)cc2)c1` the value was “inactive”; for `COC(=O)CNC(=O)C1CCN(Cc2ccccc2-c2ccccc2F)CC1`, “inactive”; for `O=C(NCc1nnc2n1C(C(=O)NCCc1ccc(Cl)cc1)CC2)c1ccc(Cl)cc1Cl` (centres undefined), “inactive”. With `COc1ccc(-c2nc(C)nc3c2CN([S+](C)(=O)[O-])CC3)cc1` the entry was “inactive”. Take `CC1=C[C@@H](CNC(C)C)[C@H](C(C)C)C[C@H]1Cc1nnc(-c2ccc(N(C)C)cc2)o1`: the Potency was 31.6 µM (active). With `N#Cc1ccc(CN2CCC3(Cc4ccccc4NC3=O)C2)cc1` (centres undefined) the figure was 89.1 µM (active). Take `O=C1CCCCC(CNC(=O)c2ccncc2)N1` (centres undefined): the Potency entry was “inactive”.

In the case of `COCCOCC(=O)N1CCC2(CC1)c1[nH]c3ccc(OC)cc3c1CCN2C`, the Potency result is “inactive”. With `O=C(Nc1ccc(F)cc1)c1ccc2nc(-c3cccnc3)oc2c1` the entry was “inactive”. With `O=C(c1cccc(F)c1)N1CCCC(CN2CCOCC2)CC1` (centres undefined) the entry was “inactive”.
